Assay outcomes deposited in PubChem BioAssay by National Center for Advancing Translational Sciences (NCATS).
Sampled rows, rich in hits. Any-hit rate of the full collection: about 19%.
TDP1 cell noCPT = qHTS for Inhibitors of human tyrosyl-DNA phosphodiesterase 1 (TDP1): qHTS in cells in absence of CPT | 15% of 420,000 active | AID 686978, 2013 | Potency, µM (doses to about 46.2 µM), for inactives: top-dose activity change, negative = growth inhibition, usual class: inhibitors | DT40 Tdp1-/- hTDP1 cells, no CPT, ATP luminescence, 48 h; note: nearly all actives have a fitted effect of over 55% in size
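Growth of hTDP1-complemented DT40 Tdp1-knockout cells is measured by ATP luminescence after at least 48 hr compound exposure at 37 °C, with DMSO substituting for the 20 nM CPT used in the parallel screen.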
Gal4-VP16 FLuc = VP16 counterscreen qHTS for inhibitors of ROR gamma transcriptional activity | 3.5% of 310,000 active | AID 2546, 2010 | Drosophila S2 Gal4-VP16 UAS-luciferase, luminescence, 20 h | Potency, µM (series often up to 53.6 µM), inactives show at the highest dose activity, negative = inhibition, most hits filed as inhibitors;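 note: Gal4-VP16 expression switched on by copper sulfate through the metallothionein promoter; nearly all actives have a fitted effect of over 50% in size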
TDP1 cell CPT = qHTS for Inhibitors of human tyrosyl-DNA phosphodiesterase 1 (TDP1): qHTS in cells in presence of CPT | chicken DT40 Tdp1-/-;hTDP1 cells + 20 nM CPT, ATP luminescence, 48 h | Potency, µM (doses to about 46.2 µM), for the others: at the highest dose activity change, negative = growth inhibition, usual class: inhibitors | 12% of 420,000 active | AID 686979, 2013; note: nearly all actives have a fitted effect of over 55% in size
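Chicken DT40 Tdp1-/- cells complemented with human TDP1, 400 cells/well, exposed to compounds plus 20 nM camptothecin for at least 48 h at 37 C; viability read as ATP content by CellTiter-Glo luminescence.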
TDP1 block = qHTS Assay for Inhibitors of Tyrosyl-DNA Phosphodiesterase (TDP1) | Tyrosyl-DNA phosphodiesterase 1 (Homo sapiens), Q9NUW8 | recombinant TDP1, AlphaScreen DNA substrate cleavage | Potency, µM (highest dose often 130 µM), for inactives: at the top dose activity change, negative = inhibition, most hits filed as inhibitors | 0.28% of 350,000 active; note: nearly all actives have a fitted effect of over 40% in size
Target sequence (Q9NUW8 whole entry, looked up): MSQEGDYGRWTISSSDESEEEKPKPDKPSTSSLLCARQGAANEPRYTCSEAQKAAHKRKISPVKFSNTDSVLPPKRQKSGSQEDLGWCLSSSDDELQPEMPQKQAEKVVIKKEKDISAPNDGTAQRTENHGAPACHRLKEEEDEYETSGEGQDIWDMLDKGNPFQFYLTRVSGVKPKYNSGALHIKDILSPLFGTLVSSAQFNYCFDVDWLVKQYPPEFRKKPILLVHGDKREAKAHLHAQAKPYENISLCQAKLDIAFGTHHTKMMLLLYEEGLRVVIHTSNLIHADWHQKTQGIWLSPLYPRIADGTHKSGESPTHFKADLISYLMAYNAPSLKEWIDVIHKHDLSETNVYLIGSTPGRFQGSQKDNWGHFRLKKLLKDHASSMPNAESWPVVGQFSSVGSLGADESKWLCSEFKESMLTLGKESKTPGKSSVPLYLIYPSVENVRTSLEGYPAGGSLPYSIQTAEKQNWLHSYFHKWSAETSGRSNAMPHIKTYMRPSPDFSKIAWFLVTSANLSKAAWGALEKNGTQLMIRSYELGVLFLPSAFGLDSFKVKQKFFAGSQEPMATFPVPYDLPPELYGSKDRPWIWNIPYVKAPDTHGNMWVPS
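Here, a 5' biotin and 3' phosphotyrosine-FITC DNA oligonucleotide reports Tdp1 activity: intact substrate bridges AlphaScreen beads, while cleavage leaves a 3' phosphate and drops signal. All incubations at room temperature.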
RORg inh = qHTS for inhibitors of ROR gamma transcriptional activity. Nuclear receptor ROR-gamma (Mus musculus), P51450. Drosophila S2 Gal4-RORgamma UAS-luciferase reporter, 20 h. Potency, µM (series often up to 53.6 µM), for inactives: at the highest dose activity change, negative = inhibition, actives largely listed as inhibitors. 5.4% of 310,000 active; note: nearly all actives have a fitted effect of over 60% in size
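Drosophila Schneider cells stably carrying a metallothionein-driven Gal4 DBD–ROR gamma fusion and a UAS-Photinus luciferase reporter were exposed to compound for 1 hr, then induced with copper sulfate (700 uM final) for 20 hr at ambient temperature before luminescence reading.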
Starred values were filed as active, the others as inactive; ? = inconclusive; . = no result shown; ! = not confirmed by another sample; [ ] = another dose, or the depositor's remark. Calls come from the whole dose curve; as a rule, active = well fitted curve in the direction sought with a large enough effect; inconclusive = small, poorly fitted or top-dose-only effect, or another doubt; inactive = no such curve, though single readings can be large; an effect the other way counts as inactive or inconclusive. % is set by controls: 0 for no effect and ±100 for the full control effect; potency is the fitted concentration of half-maximal effect.

SMILES | TDP1 cell noCPT | Gal4-VP16 FLuc | TDP1 cell CPT | TDP1 block | RORg inh
Cc1cccc(-n2c(/C=C/c3c(C)[nH]c4ccccc34)nc3ccccc3c2=O)c1 | ? | . | ? | -2%[12.3 µM] | .
O=C1c2ccccc2C(=O)c2c1ccc1c(=O)n(-c3ccccc3)[nH]c21 | 23µM* | ? | ? | 8% | ?
CC1CN=C(Nc2cccc3ccccc23)S1 (centres undefined) | -19% | -1% | 7% | 3% | ?
COc1ccccc1NC(=O)c1oc2ccccc2c1NC(=O)c1ccccc1C(F)(F)F | 5.2µM* | . | 3.7µM* | 4% | .
NC(=O)c1ccc(NC(=O)COC(=O)C2(c3ccccc3F)CCCC2)cc1 | ? | -7% | ? | 1% | 16%
Cc1ccc(CN2CCN(Cc3ccccc3F)CC2)cc1 | -21% | 7% | ? | -9% | 17%
O=C(c1ccco1)c1cn(Cc2ccccc2Cl)c2ccccc12 | ? | -5% | 18µM* | 5% | -26%
S=P(NCCSCc1ccccc1)(N1CC1)N1CC1 | 7.3µM* | . | 3.7µM* | . | .
CCC(C(=O)Nc1ccccc1C(=O)OC)n1nc(C)c2c(C)n(-c3ccc(C)cc3)nc2c1=O (centres undefined) | 12µM* | . | 7.3µM* | 3% | .
COc1ccc2c(c1)/C(=C/c1cnc[nH]1)C(=O)N2 | 1.2µM* | ? | 2.6µM* | 13% | ?
O[C@@H]1[C@@H]2O[P@@](O)(=S)OC[C@H]2O[C@H]1n1cnc2cc(Cl)c(Cl)cc21 | . | -8% | . | -6% | -3%
CN1CCC23CCCC[C@H]2C1Cc1ccc(O)cc13 (some centres undefined) | . | . | . | 10%[56.1 µM] | .
O=c1cccc2n1CC1CC2CN(CC(O)CN2CC3CC(C2)c2cccc(=O)n2C3)C1 (centres undefined) | 12% | 1% | 3% | . | 8%
COc1ccc(CN2CCCC(C(=O)c3cccc(Cl)c3)C2)cc1 (centres undefined) | ? | 6% | ? | . | -9%
CN(C)C(=O)CCSC(SCCC(=O)O)c1cccc(/C=C/c2ccc3ccc(Cl)cc3n2)c1 (centres undefined) | 17µM* | -3% | ? | 6% | ?
C[C@]1(O)CCC2C3CC[C@@H]4CC(=O)CC[C@]4(C)C3CC[C@@]21C (some centres undefined) | ? | . | 18µM* | 2% | .
Cn1c2ccccc2c2c(C(=O)N3CCC4(CC3)OCCO4)cn(C3CCCC3)c(=O)c21 | ? | 5% | ? | 5% | -7%
CC(=O)OC1C(=O)[C@]2(C)C(O)CC3OC[C@]3(OC(C)=O)C2[C@@H](OC(=O)c2ccccc2)[C@]2(O)CC(O)C(C)=C1C2(C)C (some centres undefined) | 3.7µM* | -12% | ? | 11%[56.1 µM] | -22%
CCc1c(C)nc(N)nc1N1N=C1SC(C(C)=O)C(C)=O | 5% | -10% | -14% | 2% | 25%
COc1c(Cl)cc(Cl)cc1C(=O)Nc1cccc(-c2nc3ccccc3o2)c1C | ? | . | ? | -8% | .
N#CSCC(=O)N1c2ccccc2CCc2ccccc21 | 7.3µM* | ? | 5.8µM* | 5% | 11µM*
O=c1[nH]c(=O)n(Cc2ccc(F)cc2)c(O)c1/C=N/Nc1ccccc1 | -14% | 1% | 18% | 12% | -6%
COc1ccc(C(=O)OC2CC[C@@]3(C)C4CCC5[C@]6(O)CC(O)[C@@]7(O)C(CN8CC(C)CCC8[C@@]7(C)O)[C@]6(O)C[C@@]53O[C@]24O)cc1OC (some centres undefined) | -9% | 3% | -19% | 0% | -12%
COc1ccc(CN2CCN(C(=O)COc3cccc(C)c3)CC2)c(OC)c1 | ? | -10% | ? | -1% | 7%
COC(=O)C1=C(c2ccc(Cl)c(C(F)(F)F)c2)C[C@@H]2CC[C@H]1N2C(=O)N1CCOCC1 | 4.6µM* | . | 6.5µM* | 0% | .
SMILES | TDP1 cell noCPT | Gal4-VP16 FLuc | TDP1 cell CPT | TDP1 block | RORg inh
Cc1nc(SCc2c(Cl)cccc2Cl)nc(OC(=O)N(C)C)c1C | ? | -11% | -37% | 4% | 0%
CN(C)CC/C=C1/c2ccccc2Sc2ccc(Cl)cc21 | 29µM*! | 6% | ? | 17% | 3%
O=P(NC1CCCCC1)(Oc1ccccc1)Oc1ccccc1 | ? | . | -12% | . | .
CC(=O)c1cccc(NC(=O)c2cccn(Cc3cccc(C)c3)c2=O)c1 | 21µM* | . | 23µM* | -5% | .
Cc1cnc(SCc2ccccn2)nc1C1CCCN(C(=O)c2cccc(-c3cccc(F)c3)c2)C1 (centres undefined) | 16µM* | . | -7%[9.04 µM] | . | .
Cc1ccc(N2CCN(C(=O)C3CCC(CNS(=O)(=O)c4ccc(Br)s4)CC3)CC2C)cc1 (centres undefined) | 4.6µM* | . | 7.3µM* | -2%[12.3 µM] | .
CCOc1ccc(NC(=O)c2cccn(Cc3cccc(Cl)c3)c2=O)cc1 | ? | . | ? | -1% | .
OC[C@H]1O[C@@H](n2cnc3cc(Cl)c(Cl)cc32)[C@H](O)[C@@H]1O | 15µM* | . | ? | . | .
COc1cccc(N2CCN(C(=O)C3CCN(S(=O)(=O)c4ccc5c(c4)oc(=O)n5C)CC3)CC2)c1 | 18µM* | -2% | 16µM* | 6% | 10%
CC(C)(C)NCc1cccn1-c1sc2c(c1C#N)CCCC2 | -29% | -3% | ? | -7% | -5%
Cc1nc2ccccc2c(=O)n1-c1nccs1 | -14% | . | -1% | . | .
